Not all results are given here.
aSyn UTR act – Activators working through SNCA 5'UTR binding (MLPCN) | alpha-synuclein 5'UTR reporter, activators screen | activity score, % (tested at 7.5 µM), hits read low | 300,000 tested, 7.1% active | AID 1814; in the data active = activity score below about -60%
Each line names hits and unclear results; the compound was inactive in the other large screens.

CC(C)(C)c1ccc(/C=C2\Oc3cc(O)ccc3C2=O)cc1	aSyn UTR act -69
CC1CCCC(C)N1C(=O)CSc1nnc(-c2cccs2)o1 (stereo unspecified)	aSyn UTR act -81.9
Cc1ccc(-c2nnc(SCC#CCOC(=O)c3cccs3)o2)cc1	aSyn UTR act -70.6
CCC(=O)Nc1cccc(NC(=S)NC(=O)c2ccccc2)c1	aSyn UTR act -183
CC1=NN(c2ccccc2)C(=O)/C1=C\c1cn(CCC#N)nc1-c1ccc(Cl)cc1	aSyn UTR act -85
COc1cccc(C(=O)Nc2cccc(SC)c2)c1	aSyn UTR act -156
O=C(CCCc1ccccc1)Nc1ccccn1	aSyn UTR act -110.9
Cc1cccn2c1nc(=S)n2C(=O)c1ccco1	aSyn UTR act -265
COc1ccc(/C=C/C(=O)Nc2cccc(C(C)=O)c2)cc1	aSyn UTR act -95
CCOC(=O)N1CCN(C(=O)c2cc(COc3cccc(C(F)(F)F)c3)on2)CC1	aSyn UTR act -92.1
Cc1ccc(NC(=O)CSc2ncccc2C(=O)Oc2cccc([N+](=O)[O-])c2)cc1Cl	aSyn UTR act -157.3
Cc1nc(-c2ccc(NC(=O)c3ccccc3C)cc2)cs1	aSyn UTR act -123
C/C(=C\C(=S)Nc1ccccc1)Nc1ccc2ccccc2c1	aSyn UTR act -94
COc1cc2c(OC(C)=O)c3c(c(-c4ccc5c(c4)OCO5)c2cc1OC)C(=O)OC3	none
COc1cccc(-c2ccc(C#N)c(OC(=O)c3c(Cl)cccc3Cl)n2)c1	aSyn UTR act -74.1
Nc1ccc(-c2nc3ccc(N)cc3[nH]2)cc1	aSyn UTR act -62.0
CCOc1ccc(C(=O)N[C@H](C(=O)Nc2cccc(S(=O)(=O)N3CCCCC3)c2)C(C)C)cc1	none
Cc1cccc2c(=O)c(C(=O)NCc3cccs3)c[nH]c12	aSyn UTR act -110
CCc1ccc2nc(NC(=O)c3ccc(N4C(=O)CCC4=O)cc3)sc2c1	aSyn UTR act -72.8
COC(=O)COc1ccc(Cl)cc1C1Nc2ccccc2C(=O)N1c1ccc(OC)cc1 (stereo unspecified)	aSyn UTR act -88.4
O=c1cnnc(N/N=C/c2ccccn2)[nH]1	none
Cc1ccc(Sc2cnc3ccccc3n2)cc1	aSyn UTR act -176
CCOC(=O)c1c(C)[nH]c(C(=O)CN2C(=O)NC3(CCCC3)C2=O)c1C	aSyn UTR act -67
COc1cccc(OC)c1OCCCOc1cccc2cccnc12	aSyn UTR act -106
Cc1ccc2cccc(OCCCOc3ccccc3F)c2n1	aSyn UTR act -74
N=C1/C(=C/c2ccc(OCc3ccccc3F)cc2)C(=O)N=C2SC(CC(=O)N3CCOCC3)=NN12	aSyn UTR act -92.9
c1ccc(OCCOc2ccccc2-c2nnco2)cc1	aSyn UTR act -64
Oc1ccccc1C1=Nc2nc3ccccc3n2C(c2ccccc2)C1 (stereo unspecified)	aSyn UTR act -213.5
Nc1cc2nc[nH]c2cc1N	aSyn UTR act -100
O=C(Nc1ccc2c(c1)OCCO2)c1ccc(CN2CCOCC2)cc1	aSyn UTR act -148
CC(=O)c1cccc(NC(=O)CSCc2ccccc2)c1	aSyn UTR act -99.6
Cc1ccc(C(=O)Nc2ccc(OCc3ccccc3)cc2)s1	aSyn UTR act -107
Cc1ccc(-c2nc(-c3ccccc3)no2)c(Cl)c1	none
CC1CCCC(C)N1/N=C/C=C/c1ccccc1[N+](=O)[O-] (stereo unspecified)	aSyn UTR act -133
CC1=Nc2ccccc2N=C(N)C1c1ccccc1 (stereo unspecified)	aSyn UTR act -124
COC(=O)C1C(=O)c2c([nH]c(C(=O)OC3CCCCC3)c2C)CC1C (stereo unspecified)	aSyn UTR act -178
Cc1cc(C(=O)Nc2ccc(OCc3ccccc3)cc2)c(C)o1	aSyn UTR act -134
O=C(Nc1ccc(-n2cc(Br)cn2)cc1)c1ccncc1	aSyn UTR act -68
Cc1nc2c(-c3ccc(F)cc3)cnn2c2c1CCC2	aSyn UTR act -87
C=CCn1c(SCc2c(C)noc2C)nc2ccccc2c1=O	none
COc1ccc(-c2csc(Nc3cccc(C)n3)n2)cc1C	aSyn UTR act -216
O=C(CN1CCCCC1)Nc1nc(-c2ccc(F)c(F)c2)cs1	aSyn UTR act -99
Cc1cccc(OCCCC(=O)Nc2ccc(N(C)C)cc2)c1	aSyn UTR act -88
Cc1cc2ncn(/N=C/c3ccc([N+](=O)[O-])o3)c2cc1C	aSyn UTR act -122
CCOC(=O)Cc1c(C)nc2c(-c3ccccc3)c(-c3ccccc3)[nH]n2c1=O	aSyn UTR act -85
CCOc1ccc(-n2nc3ccc(N)cc3n2)cc1	none
COc1ccc(C2/C=C\CN(C(=O)Nc3ccc(C(F)(F)F)cc3)CC(=O)N2Cc2ccc(F)cc2)cc1 (stereo unspecified)	none
Nc1nc2c(ccc3ccccc32)s1	aSyn UTR act -72
COc1cccc(NC(=O)C(=S)NC2CCCCC2)c1	aSyn UTR act -85
O=C(N/N=C/c1ccc([N+](=O)[O-])o1)c1cc(-c2ccc(-c3ccccc3)cc2)nc2ccccc12	none
CCCN(CCC)CCCNC(=S)Nc1ccc2nc(N3CCCC3)cc(C)c2c1	aSyn UTR act -72.3
